Data as given in ChEMBL document CHEMBL4513146, “CO-ADD screening of Karazin Kharkiv National University (Ukraine) compounds”.
Results with a measured potency or affinity are listed apart.

The molecules below were run on Staphylococcus aureus. Conditions: Concentration 32 ug.mL-1;; ASSAY_TEST Inhibition of Bacterial Growth; detection method Absorption (OD600); MEDIA CAMHB; plate type 384well; NBS; CORNING #3640; time 18 hr.

Row | Compound | Inhibition [%]
1 | Cc1ccc(-n2ccn3c(=O)n(Cc4c(F)cccc4Cl)nc3c2=O)cc1C | 10.39
2 | Cc1ccc(NC(=O)Cn2nc3c(Sc4ccccc4)nccn3c2=O)c(C)c1 | 5.22
3 | Cc1cccc(NC(=O)Cn2nc3c(SCc4ccccc4)nccn3c2=O)c1C | -0.26
4 | O=C(Cn1nc2c3c4c(sc3ncn2c1=O)CCCC4)N1CCc2ccccc2C1 | 0.97
5 | O=C(Cn1nc2c(N3CCOCC3)nccn2c1=O)Nc1ccc2c(c1)OCO2 | 15.61
6 | O=C(CSc1nc2ccccc2n2cnnc12)NCc1ccccc1Cl | 1.47
7 | COc1ccc(CN(c2cc(C)cc(C)c2)S(=O)(=O)c2cccn3c(C)nnc23)cc1 | -21.45
8 | Cc1ccc(Oc2nccn3c(=O)n(CC(=O)N4CCN(c5ccccc5F)CC4)nc23)cc1 | 10.22
9 | Cc1cccc(C)c1NC(=O)CSc1nnc2c3cc(-c4ccc(F)cc4)nn3ccn12 | -13.2
10 | CCCCc1ccc(NC(=O)Cn2nc3ccc(C(=O)Nc4ccc(OC)cc4)cn3c2=O)cc1 | 3.96
11 | CC(C)Sc1ccc2nn(CC(=O)Nc3ccc(Br)cc3F)c(=O)n2n1 | -2.61
12 | COc1ccccc1Cn1c(=O)c2sccc2n2c(=O)n(CC(=O)c3ccc(C)cc3C)nc12 | -4.72
13 | C=Cc1ccc(CN(c2ccc(Cl)cc2)S(=O)(=O)c2cccn3c(C)nnc23)cc1 | 6.06
14 | Cc1ccc(-c2ccc3nn(Cc4c(F)cccc4Cl)c(=O)n3n2)cc1 | 14.3
15 | CSc1cccc(NC(=O)Cn2nc3ccc(-c4ccccc4)nn3c2=O)c1 | -12.73
